The values that follow come from PubChem BioAssay.

SMILES strings stand for the structures. The source made the active and inactive calls.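 The calls were made as follows, unless noted: active = NADPH fluorescence slope more negative than the mean of all samples by about 3 SD, 99.7% confidence; inactive = the rest.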

Test [1] can be described thus: inhibitors of TNFa-induced NFkB p65 translocation, primary screen, imaging, HUVEC, MLSMR starter and 10KST1 sets (AID 438;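 active = inhibition above 20% together with a positive visual image hit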;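 also: compound added about 3h40 before a 20 min TNFalpha stimulation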;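 as to inhibition: signal is the nuclear over cytoplasmic p65 intensity ratio per well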). Particulars: HUVEC TNFa-induced p65 nuclear translocation; cell count: measured here: nuclei count (cytotoxicity indicator), at 2.08 µM; inhibition: at 2 µM, stronger effect = higher value, 0% TNFa-plus-vehicle, 100% no-TNFa wells.
Test [2] can be described thus: inhibitors of mutant huntingtin aggregation, primary screen, imaging, exon1htt(103Q)mCFP cells, high-content imaging (AID 483;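 active = visual image review flags a hit and inhibition of aggregation exceeds 20%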;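 also: compound exposure lasted 3 days before fixation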;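 as to nuclei count: percent of the per-plate median nuclei count of sample wells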). Conditions: exon1htt(103Q)mCFP cell line, aggregate imaging, at 2 µM; inhibition of aggregation: stronger effect = higher value; nuclei count: measured here: cell count, toxicity.
A short description of test [3]: inhibitors of E-selectin induction by TNFa, primary screen, imaging, HUVEC, immunofluorescence, MLSMR starter and 10KST1 sets (AID 487;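 active = visually confirmed hit in the image check and inhibition above 20%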;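 as to inhibition: signal is fraction of cell area covered by stained E-selectin grains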;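 as to nuclei count: 100% = median nuclei count of all wells on the same plate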). Particulars: HUVEC TNFalpha-induced E-selectin immunofluorescence imaging, at 2 µM; inhibition: stronger effect = higher value; nuclei count: measured here: cell number, toxicity.
The target of test [4] is Voltage-gated potassium channel subunit beta-2 (Rattus norvegicus) (UniProt P62483). The test is described as follows: KvBeta enzyme negative modulators, primary screen, biochemical, NADPH fluorescence (AID 622;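 active = fluorescence slope higher than the sample average by over 3 SD, cut at about -0.22 in these data, passing the limit was not always enough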;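 also: slope of raw intensity against log time taken from 70 to 1610 s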). Particulars: recombinant KvBeta, 4-cyanobenzaldehyde reduction, at 10 µM, stronger effect = higher value.
For test [5] the target is unchanged. The test is described as follows: KvBeta positive modulators, primary screen, biochemical, NADPH fluorescence (AID 623).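 Also: fluorescence intensity change per second fitted from 20 to 320 s.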 Conditions: Recombinant KvBeta, NADPH fluorescence decrease slope, 10 min; at 10 µM; stronger effect = lower value.
In test [6] the target is Alpha-2C adrenergic receptor (Homo sapiens) (UniProt P18825). The test is described as follows: modulators of alpha2C/GIRK thallium flux, primary screen, cell-based, HEK293 alpha2C/GIRK1/2 (AID 624;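 active = fluorescence slope after compound addition differing from the mean of all screened samples at 99.7% confidence, in either direction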;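 also: slope of fluorescence ratio to pre-addition baseline per second over 15 to 24 s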). Conditions: thallium flux BTC fluorescence, at 10 µM, actives lie on both sides.
The nature of test [7]: inhibitors of Sendai virus-induced IRF3 signaling, primary screen, TLR/RLR signaling modifier project, cell-based, Sendai virus stimulus, luciferase, 10K MLSCN set (AID 602276;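 active = inhibition at or above 50% at 10 µM; inactive = inhibition below 50%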;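 also: firefly luciferase from ISG56 promoter only with Renilla not read in this screen; 0% = Sendai virus plus DMSO and 100% = medium plus DMSO without virus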). Particulars: HEK293 RL24 IRF3 luciferase reporter, at 10 µM, stronger effect = higher value. Background: In a reporter assay the amount or activity of a reporter protein is the signal.
The nature of test [8]: inhibitors of poly I:C-induced TLR3 signaling, primary screen, cell-based, poly I:C stimulus, luciferase, 10K MLSCN set (AID 602277;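 active = inhibition of the reporter signal at or above 50%; inactive = inhibition below 50%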). Conditions: HEK293-TLR3 RL24 IRF3 luciferase reporter, at 10 µM, stronger effect = higher value.

Chain of Alpha-2C adrenergic receptor (Homo sapiens) (P18825 whole entry, looked up): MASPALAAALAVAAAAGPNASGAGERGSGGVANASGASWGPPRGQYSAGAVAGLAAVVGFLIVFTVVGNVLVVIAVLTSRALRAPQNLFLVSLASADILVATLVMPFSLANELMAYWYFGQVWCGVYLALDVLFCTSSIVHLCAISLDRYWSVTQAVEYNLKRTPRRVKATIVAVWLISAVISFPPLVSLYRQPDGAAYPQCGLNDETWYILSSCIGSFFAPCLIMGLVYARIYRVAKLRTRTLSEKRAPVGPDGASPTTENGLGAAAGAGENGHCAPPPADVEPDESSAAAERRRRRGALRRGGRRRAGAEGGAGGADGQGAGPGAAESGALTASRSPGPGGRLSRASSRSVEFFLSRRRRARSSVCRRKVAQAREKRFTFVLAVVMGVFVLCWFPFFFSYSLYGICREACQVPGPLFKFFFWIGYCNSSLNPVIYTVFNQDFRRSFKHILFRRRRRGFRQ
Chain of Voltage-gated potassium channel subunit beta-2 (Rattus norvegicus) (P62483 whole entry, looked up): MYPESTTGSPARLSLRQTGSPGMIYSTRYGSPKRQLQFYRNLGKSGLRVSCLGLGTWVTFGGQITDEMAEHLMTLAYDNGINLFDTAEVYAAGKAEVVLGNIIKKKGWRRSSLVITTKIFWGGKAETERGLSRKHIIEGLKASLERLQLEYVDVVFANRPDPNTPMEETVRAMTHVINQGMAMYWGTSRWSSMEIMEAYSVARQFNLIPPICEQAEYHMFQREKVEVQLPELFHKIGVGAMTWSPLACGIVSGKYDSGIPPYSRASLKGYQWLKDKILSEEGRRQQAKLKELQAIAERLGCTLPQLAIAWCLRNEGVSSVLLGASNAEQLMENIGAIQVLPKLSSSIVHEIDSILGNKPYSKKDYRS

In general, inhibition refers to the change of the read-out against control, counted positive when it falls. On to `Cc1ccc2cc(C(c3nnnn3CC3CCCO3)N3CCc4ccccc4C3)c(=O)[nH]c2c1` (stereo not given), for which, in test [1], the cell count was 691. Besides, the inhibition in test [1] is -6.9% (inactive); in test [3], -102% (inactive); in test [7] it was 14% (inactive); in test [8], 29.9% (inactive). Further, the inhibition of aggregation in test [2] was 0.5% (inactive). The nuclei count in test [2] stood at 78.6%; in test [3], 120%. Besides, the fluorescence slope in test [4] is -0.523 (inactive). Besides, in test [5], the NADPH fluorescence slope is -3.7e-05 (inactive). For the same compound, the slope in test [6] was 0.00473 (inactive).
For `CCN1C(=O)/C(=C2\C=Cc3ccccc3N2CC)OC1=S`, in test [1], the cell count worked out at 695. Also, the inhibition in test [1] was -8% (inactive); in test [3] it was 16.6% (inactive); in test [7] it was 4% (inactive); in test [8], -8.93% (inactive). In addition, the inhibition of aggregation in test [2] is 0.5% (inactive). In addition, the nuclei count in test [2] was 8.3%; in test [3] it was 107%. Also, in test [4], the fluorescence slope was -0.334 (inactive). For the same compound, in test [5], the NADPH fluorescence slope was -4.6e-05 (inactive). Also, the slope in test [6] is 0.00379 (inactive).
As to `COc1ccc(C2C=C(c3ccccc3)Nc3ncnn32)cc1` (stereo not given), the cell count in test [1] came to 558. Also, the inhibition in test [1] is -20.9% (inactive); in test [3] it was -15.1% (inactive); in test [7] it was 5.64% (inactive); in test [8] it was -14.5% (inactive). Further, in test [2], the inhibition of aggregation is -12.6% (inactive). Further, the figures for the nuclei count in test [2] and in test [3] were 105% and 110%, respectively. For the same compound, the fluorescence slope in test [4] was -0.0904 (active). In test [5], the NADPH fluorescence slope was 4.2e-06 (inactive). The slope in test [6] is 0.00603 (inactive).
For `COc1ccc(NC(C)=O)cc1NC(=O)CN1CCN(c2ccccn2)CC1`, the cell count in test [1] came to 573. Besides, the inhibition in test [1] was -7% (inactive); in test [3], -35.2% (inactive); in test [7], -3.99% (inactive); in test [8], 0.164% (inactive). Besides, in test [2], the inhibition of aggregation is -1.2% (inactive). Also, the nuclei count was 104% in test [2] and 74.8% in test [3]. Further, the fluorescence slope in test [4] was -0.526 (inactive). Also, the NADPH fluorescence slope in test [5] was -1.4e-05 (inactive). In addition, the slope in test [6] is 0.00596 (inactive).
On to `Cc1cc(C(=O)Nc2c(F)cc(F)cc2Br)no1`, for which the cell count in test [1] came to 338. The inhibition was -3.2% (inactive) in test [1], -143% (inactive) in test [3], 3.46% (inactive) in test [7] and -12% (inactive) in test [8]. Also, the inhibition of aggregation in test [2] was 25.8% (inactive). Besides, the nuclei count stood at 94.4% in test [2] and 103% in test [3]. Besides, in test [4], the fluorescence slope was -0.58 (inactive). Also, the NADPH fluorescence slope in test [5] is 1.4e-05 (inactive). Moreover, the slope in test [6] is 0.0051 (inactive).
In the case of `CC(C)OC(=O)CSc1nnc(-c2ccco2)n1N`, the cell count in test [1] was found to be 618. Besides, the inhibition was 0% (inactive) in test [1], -1% (inactive) in test [3], 0.828% (inactive) in test [7] and 17% (inactive) in test [8]. Further, the inhibition of aggregation in test [2] was 7.4% (inactive). Also, the nuclei count in test [2] worked out at 93.2%; in test [3], 97.5%. Moreover, the fluorescence slope in test [4] is -0.422 (inactive). Besides, the NADPH fluorescence slope in test [5] was -2.8e-05 (inactive). Besides, in test [6], the slope was 0.00405 (inactive).
For `CC1=NC(Nc2nc(C)c3ccccc3n2)=NC(C)(C)C1`, the cell count in test [1] is 391. The inhibition in test [1] is 1.5% (inactive); in test [3], -13% (inactive); in test [7], 3.86% (inactive); in test [8] it was 1.48% (inactive). Also, the inhibition of aggregation in test [2] was -1.8% (inactive). The nuclei count in test [2] worked out at 94%; in test [3], 111%. The fluorescence slope in test [4] was -0.462 (inactive). In addition, in test [5], the NADPH fluorescence slope is 6.6e-05 (inactive). Moreover, the slope in test [6] is 0.00711 (inactive).
On to `COc1ccc(C(=O)NCc2nnc(SC)n2C2CCCCC2)cc1`, for which the cell count in test [1] came to 591. Moreover, the inhibition was -2.4% (inactive) in test [1], -35.7% (inactive) in test [3], 18.8% (inactive) in test [7] and 26% (inactive) in test [8]. The inhibition of aggregation in test [2] is -1.1% (inactive). Also, the nuclei count in test [2] came out at 96%; in test [3], 101%. Also, the fluorescence slope in test [4] was -0.521 (inactive). In addition, the NADPH fluorescence slope in test [5] is -3.9e-05 (inactive). For the same compound, in test [6], the slope was 0.00737 (inactive).
With `CCCc1cc(C(=O)Nc2sc(C)c(C)c2C(=O)OCC)no1`, in test [1], the cell count was found to be 856. In addition, the inhibition in test [1] is 2.3% (inactive); in test [3], -79.7% (inactive); in test [7] it was 8.68% (inactive); in test [8], 31.8% (inactive). Besides, the inhibition of aggregation in test [2] was 2.1% (inactive). Moreover, the values for the nuclei count in test [2] and in test [3] were 126% and 114%, respectively. Further, in test [4], the fluorescence slope is -0.229 (inactive). Also, the NADPH fluorescence slope in test [5] is -5.5e-06 (inactive). In test [6], the slope is 0.00716 (inactive).
With `CCOc1ccc(N(CC(=O)Nc2ccc(F)c(F)c2)S(=O)(=O)c2c(C)noc2C)cc1`, the cell count in test [1] was found to be 758. For the same compound, the inhibition in test [1] is -0.6% (inactive); in test [3], -35.5% (inactive); in test [7], 13% (inactive); in test [8], 30.3% (inactive). In test [2], the inhibition of aggregation is 25.8% (inactive). The nuclei count in test [2] was 130%; in test [3], 109%. Moreover, the fluorescence slope in test [4] was -0.521 (inactive). For the same compound, the NADPH fluorescence slope in test [5] was -4.9e-05 (inactive). Further, the slope in test [6] was 0.00774 (inactive).
